Results published in ChEMBL document CHEMBL1157539, “Thousands of chemical starting points for antimalarial lead identification” (Nature, 2010).

Columns and labels:
Format in all cases: functional
Plasmodium falciparum [1] = experiment: GSK_TCMDC: Inhibition of Plasmodium falciparum 3D7 in whole red blood cells, using parasite LDH activity as an index of growth. Test compounds present at 2uM
Plasmodium falciparum [2] = experiment: GSK_TCMDC: Inhibition of Plasmodium falciparum Dd2 in whole red blood cells, using parasite LDH activity as an index of growth. Test compounds present at 2uM
HepG2 = experiment: GSK_TCMDC: Percent inhibition of human HepG2 cell line. Test compounds present at 10uM.

| Structure (SMILES) | Inhibition (Plasmodium falciparum [1]) [%] | Inhibition (Plasmodium falciparum [2]) [%] | Inhibition (HepG2) [%] |
| --- | --- | --- | --- |
| Br.N=C1N=C(N)NC2(CCCCC2)N1OCC1CCCCC1 | 96 | 49 | 70 |
| CCN(CC)CCN(Cc1ccc(-c2ccc(C(F)(F)F)cc2)cc1)C(=O)Cn1c(CCc2cccc(F)c2F)nc(=O)c2sccc21.O=C(O)C(O)C(O)C(=O)O | 96 | 70 | 70 |
| CCc1nc(N)nc(N)c1-c1ccc(C(C)(C)C)cc1 | 94 | 0 | 27 |
| Cl.N=c1n(CCN2CCCCC2)c2ccccc2n1CC(O)c1cccc(Br)c1 (centres undefined) | 86 | 33 | 25 |
| COc1ccc2nccc([C@@H](O)CN3CCC(NC(=O)C(c4cc5ccccc5o4)N4CCN(C(c5ccccc5)c5ccccc5)CC4)CC3)c2c1 (some centres undefined) | 100 | 100 | 18 |
| CS(=O)(=O)Cc1cccc(Nc2ncc(Cl)c(Nc3cccnc3C(N)=O)n2)c1.Cl | 96 | 97 | 56 |
| CCOC(=O)NCC(=O)Nc1cccc(-c2cccc(-c3nc4cccc(C)c4[nH]3)c2)c1 | 88 | 35 | 14 |
| COc1cc2nc(N(C)Cc3cc4c(Cl)cccc4s3)nc(N)c2cc1OC.Cl | 90 | 27 | 32 |
| CCC1CN2CCc3c([nH]c4ccccc34)C2CC1CC1=NCCc2c1[nH]c1ccc(OC)cc21.Cl (centres undefined) | 100 | 68 | 99 |
| O=C(Cn1c(=O)oc2ccccc21)N1CCC(n2c(=O)n(CCCN3CCOCC3)c3ccccc32)CC1 | 99 | 100 | 11 |
| CO/C(=C\C=C\c1cc2cc(Cl)c(Cl)cc2[nH]1)C(=O)NCCCN(C)CCN(C)c1ccccc1 | 96 | 59 | 38 |
| COc1ccc(C2NCCc3c2[nH]c2ccccc32)cc1CN1CCN(c2ccc(F)cc2)CC1.Cl (centres undefined) | 97 | 56 | 37 |
| COc1c(C2CCN(CCCCNC(=O)C=Cc3cc4cc(Cl)ccc4o3)CC2)ccc2c1CCCC2 | 87 | 19 | 33 |
| NC(=O)c1ccc(NCC(=O)Nc2cccc(-c3cccc(-c4nc5cc(F)ccc5[nH]4)c3)c2)cc1 | 97 | 32 | 15 |
| COc1ccc2nccc(N3CCC(CCNCc4ccc5c(n4)NC(=O)CS5)CC3)c2n1.Cl | 100 | 75 | 32 |
| Cc1nc(C(=O)N2CCCC[C@H]2CNC(=O)c2ccc(-c3ccc(N4CCCC4=O)cc3C)cc2)c(-c2ccc(F)cc2)s1 | 98 | 94 | 6 |
| COc1ccc(CNCc2cccc(-c3ccc(-c4nc5ccccc5[nH]4)s3)c2)cc1.O=C(O)C(F)(F)F | 90 | 52 | 14 |
| Cc1cccc2nc(-c3cccc(-c4cccc(NC(=O)Cc5c[nH]cn5)c4)c3)[nH]c12 | 100 | 100 | 32 |
| Cc1ncc([N+](=O)[O-])n1CCOC(=O)NC(NCC1COc2ccccc2O1)C(Cl)(Cl)Cl (centres undefined) | 100 | 78 | 0 |
| CN(C)Cc1ccc(-c2cc3ncnc(Nc4ccc(OCc5cccc(F)c5)c(Cl)c4)c3s2)[nH]1 | 99 | 87 | 53 |
| Cc1cc(NC(=O)c2ccc(S(=O)(=O)N(Cc3ccccc3)C(C)C)cc2)no1 | 87 | 67 | 0 |
| O=C(/C=C/c1ccc(Cl)c(Cl)c1)NCCCCCN1CCC(NC(=O)Nc2ccc([N+](=O)[O-])cc2)CC1 | 100 | 2 | 20 |
| C=CCNC(=O)CCCNC(=N)N.Cl | 98 | 12 | 0 |
| CCn1c(-c2cc(C)on2)nc2cnc(Oc3ccc(C(=O)N4CC(=O)N(C)C4C(C)(C)C)cc3)cc21 (centres undefined) | 81 | 57 | 44 |
| O=C1c2ccccc2-n2c1nc1ccccc1c2=O [TRYPTANTHRIN] | 93 | 80 | 9 |
| O=C(NCCc1ccccc1)N(Cc1ccccc1-c1cccc(CNCCc2ccccc2)c1)C1CCN(Cc2ccccc2)CC1.O=C(O)C(F)(F)F | 100 | 88 | 100 |
| Nc1nccc2ccc(-c3cccnc3)cc12 | 97 | 95 | 9 |
| Cc1cccc(N2CCN(C3CCC(NC(=O)c4cc5ccccc5[nH]4)CC3)CC2)c1C (centres undefined) | 100 | 21 | 49 |
